For eleven compounds, growth results are on record in PubChem BioAssay (NCI).

The panel holds about 83,000 compounds, 20% with a hit somewhere; the sample as a whole holds those more often.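 Single-concentration screen, 48 h exposure, 96-well plates. Endpoint: percent growth. Below 10 = active.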 Unmarked numbers belong to inactive results. The source made the active and inactive calls.

What all share (test): NCI-60 one-dose screen, 48 h (100 = growth as untreated, 0 = no growth, -100 = all killed)
Common to all, as to conditions: 10 µM

Experiment [1] concerns K-562 leukemia.
For experiment [2], the system named is MALME-3M melanoma.
The test system of experiment [3] is MDA-MB-231 breast.
Experiment [4] deals with RXF 393 renal.
The subject of experiment [5] is SF-268 CNS.
Experiment [6] has as its system SF-295 CNS.
Experiment [7] has as its system SF-539 CNS.
The subject of experiment [8] is UACC-257 melanoma.
Experiment [9] deals with M14 melanoma.
Experiment [10] relates to HCT-15 colon.

Consider `C=C(NC(=O)C(=C)NC(=O)c1csc(C2=NC3c4csc(n4)C4NC(=O)c5csc(n5)C(C(C)(O)C(C)O)NC(=O)C5CSC(=N5)/C(=C/C)NC(=O)C(C(C)O)NC(=O)c5csc(n5)C3(CC2)NC(=O)C(C)NC(=O)C(=C)NC(=O)C(=C)NC(=O)C(C(C)C)NC2C=Cc3c(C(C)O)cc(nc3C2O)C(=O)OC4C)n1)C(N)=O` (stereo not given), for which the growth in experiment [1] is -11.3% (active); in experiment [2], -64.6% (active); in [3], 29.7%; in experiment [4], 16.9%; in experiment [5] it was 21.5%; in experiment [6] it was 26.6%. The growth was -22.5% (active) in [7], 24.2% in experiment [8], -29.5% (active) in experiment [9] and -23.7% (active) in [10].
In the case of `CC(=O)[C@H]1CC[C@H]2[C@@H]3CCC4=CC(=O)C=C[C@]4(C)[C@H]3CC[C@]12C`, the growth is 76.6% in experiment [1]; 89.3% in experiment [2]; 100% in experiment [3]; 125% in experiment [4]; 102% in [5]; 92.5% in experiment [6]. Further, the growth in experiment [7] was 87.9%; in experiment [8] it was 87.8%; in [9], 107%; in [10] it was 106%.
As to `COc1ccc(-c2nn(-c3cccc(NC(=O)Nc4cc(C(F)(F)F)cc(C(F)(F)F)c4)c3)cc2-c2ccncc2)cc1Cl`, the growth in experiment [1] is 7.03% (active); in experiment [2], -19.9% (active); in [3], -63% (active); in experiment [4], -12.6% (active); in experiment [5], 9.51% (active); in experiment [6] it was -1.97% (active). In addition, the growth in [7] was -42.9% (active); in experiment [8], -31% (active); in [9], -34.1% (active); in [10], 12.1%.
Turning to `CCCC#CCN(CC)CC`, the growth was 103% in [1]; 111% in experiment [2]; 109% in experiment [3]; 112% in experiment [4]; 111% in experiment [5]; 80.2% in experiment [6]. Besides, the growth in experiment [7] is 99.6%; in experiment [8], 93.6%; in experiment [9], 108%; in [10] it was 99.6%.
As to `COc1ccc(/C=C2/CN(C(=O)c3ccccc3F)C/C(=C\c3ccc(OC)cc3)C2=O)cc1`, the growth was 2.77% (active) in experiment [1]; 62.1% in experiment [2]; 70.5% in [3]; 12.5% in [4]; 51.5% in [5]; 50.1% in [6]. The growth was 93.1% in experiment [7], 71.2% in [8], 1.05% (active) in [9] and 18.2% in experiment [10].
As to `Nc1ccccc1NC(=O)CCCCC(=O)Nc1ccc2c(c1)/C(=C/c1ccc[nH]1)C(=O)N2`, the growth was 99.6% in experiment [1]; 32.9% in experiment [2]; 93% in experiment [3]; 62.9% in [4]; 71.9% in experiment [5]; 98.4% in [6]. For the same compound, the growth in [7] is 53.1%; in experiment [8], 97.9%; in experiment [9] it was 69.9%; in experiment [10] it was 92.2%.
With `O=[P@@]1(c2ccccc2)O[C@H](COCc2ccccc2)[C@@H](OCc2ccccc2)[C@H](OCc2ccccc2)[C@H]1O`, the growth in experiment [1] is 93.9%; in [2] it was 109%; in experiment [3] it was 73.2%; in [4], 50%; in [5], 43.6%; in experiment [6], -24.9% (active). Also, the growth was 58.1% in [7], 88.4% in experiment [8], 102% in experiment [9] and 94.2% in experiment [10].
For the compound `CC(=O)c1nc2ccccc2n1CCNC(N)=O`, the growth is 44.1% in experiment [1]; 55.8% in [2]; 77.2% in experiment [3]; 90.9% in experiment [4]; 71.9% in [5]; 127% in experiment [6]. The growth in experiment [7] is 79.7%; in experiment [8] it was 94.8%; in experiment [9] it was 73.8%; in [10], 103%.
`CCOC(=O)N1C/C(=C/c2ccc(Cl)cc2)C(=O)/C(=C/c2ccc(Cl)cc2)C1`: the growth in [1] is 3.7% (active); in experiment [2] it was 84.9%; in experiment [3], 68.3%; in experiment [4], 47.4%; in [5] it was 52.3%; in experiment [6] it was 44.2%. The growth in experiment [7] was 98%; in [8], 94.2%; in experiment [9] it was 57.1%; in [10], 34.3%.
Regarding `c1ccc(CP(Cc2ccccc2)c2ccccc2)cc1`, the growth was 83.4% in experiment [1]; 82.3% in experiment [2]; 98.3% in [3]; 113% in experiment [4]; 110% in [5]; 82.4% in experiment [6]. Also, the growth in experiment [7] is 110%; in experiment [8], 95.5%; in [9], 95.4%; in [10] it was 95.1%.
Turning to `N#Cc1ncc(-c2ccc(C(F)(F)F)cc2)c(NCc2cc(C(F)(F)F)cc(C(F)(F)F)c2)n1`, the growth in experiment [1] is 16.1%; in experiment [2] it was 10.1%; in [3], 39.4%; in [4], 35.8%; in [5], 56.8%; in [6], 4.36% (active). The growth in experiment [7] is 66.4%; in experiment [8], 28.7%; in [9], 40%; in experiment [10] it was 7.65% (active).
